# KB-3-1 cytotox = kills parental KB-3-1 adenocarcinoma cells; AID 1347075; KB-3-1 viability, CellTiter-Glo ATP luminescence, 72 h; Potency, µM (top dose mostly 46.1 µM), most hits filed as cytotoxic; hit rate 1.4% among 400,000; also: % is scaled to controls: 0 for no effect and ±100 for the full control effect; nearly all actives have a fitted effect of over 60% in size
#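 Multi-concentration cytotoxicity screen in KB-3-1 cells grown in DMEM lacking phenol red with 10% FBS. After 72 h at 37 °C with compound, ATP-dependent luminescence was recorded.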
# MCF10A rereplic = inducers of DNA re-replication in MCF 10A breast cells; Potency, µM (series often up to 46.1 µM), for inactives: at the top dose activity, positive = re-replication, usual class: activators; MCF 10A DNA re-replication, Hoechst nuclear intensity, 48 h; hit rate 2.9% among 350,000; also: % of control where 0% means no effect; nearly all actives have a fitted effect of over 50% in size
# KB-V1 MDR tox = KB-V1 MDR subline cytotoxicity | Potency, µM (series often up to 46.1 µM), actives largely listed as cytotoxic | KB-V1 MDR cells viability, CellTiter-Glo, 72 h | hit rate 3.4% among 400,000; also: % is scaled to controls: 0 for no effect and ±100 for the full control effect; nearly all actives have a fitted effect of over 60% in size
#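 qHTS viability screen in drug-selected KB-V1 MDR cells: 72 h compound treatment at 37 degrees C, ATP luminescence end point.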
# SW480 rereplic = induces DNA re-replication in SW480 colon adenocarcinoma cells | SW480 DNA re-replication, Hoechst DNA content imaging, 48 h | Potency, µM (top dose mostly 46.1 µM), inactives show at the highest dose re-replication activation, actives largely listed as activators | hit rate 1.8% among 340,000; also: % of control where 0% means no effect; nearly all actives have a fitted effect of over 55% in size
#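 Treated cells incubate 48 hr (37 C, 5% CO2), are stained 40 min with Hoechst, and nuclear fluorescence is enumerated; a rise in nuclei with high DNA signal marks re-replication.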
# PINK1 expr mod = changes PINK1 expression | PINK1 immunofluorescence, high-content cytometry, 24 h | Potency, µM (doses to about 76.6 µM), for inactives: at the top dose activation (PINK1 increase), hits mostly activators | hit rate 0.2% among 410,000; active = well fitted activation curve with a large enough effect; inconclusive = small, poorly fitted or top-dose-only effect; cell line not stated here; also: % of control where 0% means no effect; nearly all actives have a fitted effect of over 65% in size
#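 Stable cell line, 250 cells/well, 12 h attachment; compounds pinned at 5 concentrations, 24 h; CCCP control. Fixed with nuclear dye, primary antibodies 12 h at 10 degrees C, secondary plus cell stain; laser-scanning cytometer read.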
# The depositor's hits bear a star; i = inactive; ? = inconclusive; · = no result given; [ ] = dose if it differs, or a comment. A selection: hits, their analogues and other compounds. The true share with any hit is near 6.7%. Unless noted, calls follow the shape of the dose curve; as a rule, active = well fitted curve in the direction sought with a large enough effect; inconclusive = small, poorly fitted or top-dose-only effect, or another doubt; inactive = no such curve, though single readings can be large; an effect the other way counts as inactive or inconclusive. Potency is read from the fitted curve at half-maximal effect.
SMILES,KB-3-1 cytotox,MCF10A rereplic,KB-V1 MDR tox,SW480 rereplic,PINK1 expr mod
CCC1(O)CCCC2C3CCC4CC(=O)CCC4(C)C3C(=O)CC21C (centres undefined),i,7.2%,i,-8.9%,-0.5%
O=C1C=C(c2ccc3ncccc3c2)C[C@@H](c2ccc3c(c2)OCO3)C1,?,?,?,20.6µM*,0.9%
COc1ccc(C(C)=O)cc1Cn1c(C)c(C(=O)NCc2cccc(C(F)(F)F)c2)sc1=O,?,·,18.4µM*,·,1.4%
COCCn1c(SCC(=O)Nc2nc(C)c(Cl)cc2Cl)nc2ccccc21,i,17.3%,?,-6.5%,-1.3%
COc1ccc(C2CC=C(C(C)=O)CN2S(=O)(=O)c2ccccc2)cc1 (centres undefined),i,·,i,·,2.3%
CSc1nnc(CNC(=O)c2cccc3ccccc23)n1-c1ccccc1C,·,·,·,·,2.7%
CS(=O)(=O)N(CC(=O)Nc1ccccc1-c1ccccc1)c1cccc(F)c1,i,0.651µM*,i,-11.0%,4.2%
Clc1ccc(-c2csc3ncnc(N4CCc5ccccc5C4)c23)cc1,i,?,16.4µM*,-8.7%,2.6%
CCOC(=O)c1sc(NC(=O)CSc2n[nH]c(-c3ccncc3)n2)c(C#N)c1C,?,24.0%,i,-3.0%,2.8%
COc1ccc(NC(=O)CSC2=Nc3ccccc3C3=NC(CC(=O)NCc4ccc5c(c4)OCO5)C(=O)N23)cc1 (centres undefined),i,·,i,·,1.4%
CCOC(=O)c1c(NC(=O)c2cc3n(n2)C(C(F)(F)F)CC(c2ccccc2)N3)sc(C)c1C (centres undefined),i,22.3%,i,16.4µM*,10.6%
Cc1cc(C)c(CN2CCC(CO)(CCOc3ccccc3)CC2)cc1C,i,?,i,?,6.2%
COc1ccc(C2=NS(=O)(=O)N(C)C(C(=O)N3CCCCC3C)=C2)cc1 (centres undefined),i,-3.1%,i,-0.5%,-0.9%
COC(=O)c1c(C)oc2ccc(N(C(C)=O)S(=O)(=O)c3ccccc3)cc12,23.1µM*,9.6%,2.31µM*,1.4%,3.9%
N#CCCn1cc(/C=C(\C#N)c2nc3ccccc3s2)c(-c2ccc(F)cc2)n1,i,10.1%,i,14.0%,?
CC(=O)[C@@]1(O)C(C)CC2C3C=C(C)C4=Cc5c(cnn5-c5ccccc5)C[C@]4(C)C3C(O)C[C@@]21C (some centres undefined),?,14.6µM*,?,8.2µM*,10.4%
CCOC(=O)c1ccc(N2C(=O)c3[nH]nc(-c4ccccc4)c3C2c2ccc(CC)cc2)cc1 (centres undefined),?,·,23.1µM*,·,1.9%
COc1cc(C(=O)c2cc3c(cc2C)OCO3)cc(OC)c1OC,0.164µM*,·,0.411µM*,·,9.6%
Oc1c(C(c2ccc(F)cc2)N2CCCC2)sc2nc(-c3ccco3)nn12 (centres undefined),i,·,i,·,0.1%
O=C(N/N=C/c1ccc(C(F)(F)F)cc1)c1ccc(O)cc1,i,11.0%,i,6.1%,2.5%
CC(=O)NC(C)(c1ccccc1)c1nc(-c2cccc(F)c2)cs1 (centres undefined),i,·,i,·,3.0%
O=C(COC(=O)c1ccccc1Cc1ccccc1)Nc1ccc(SC(F)F)cc1,i,25.9µM*,?,?,?
COc1ccc(NC(=O)c2cc3n(n2)C(C(F)(F)F)CC(c2ccc4c(c2)OCO4)N3)cc1OC (centres undefined),i,2.4%,16.4µM*,?,14.9%[38.3 µM]
CS(=O)(=O)N(CC(=O)Nc1ccc(Br)cc1)C1CCCCC1,23.1µM*,11.1%,?,19.8%,0.3%
O=S(=O)(c1ccccc1)N1CCC2(CCCN(Cc3cc(C(F)(F)F)cc(C(F)(F)F)c3)C2)CC1,·,·,·,·,1.3%
SMILES,KB-3-1 cytotox,MCF10A rereplic,KB-V1 MDR tox,SW480 rereplic,PINK1 expr mod
COc1ccc(OC)c(Nc2nc3ccc(C)cc3n3cnnc23)c1,i,18.4µM*,i,8.2%,4.5%
COc1cc(CNc2nc3ccccc3n2Cc2ccccc2)ccc1O,i,·,i,·,7.1%
O=C1NCC(=O)N2C(c3ccccc3)c3[nH]c4ccccc4c3C[C@@H]12 (some centres undefined),i,1.0%,i,-32.2%,-1.0%
O=C(Nc1ccc(CN2CCOCC2)cc1)c1ccc(Br)cc1,i,?,i,-15.6%,1.1%
O=S(=O)(Nc1cccc(C(F)(F)F)c1)c1ccc(-c2cnc(C3CC3)o2)cc1,10.3µM*,·,8.2µM*,·,?
COc1cc(Cl)ccc1OCc1cc(C(=O)N2C[C@]3(C)C[C@H]2CC(C)(C)C3)no1,·,20.6µM*,·,7.3%,?
Cc1ccc(OCC(=O)NNC(=O)c2cc(S(=O)(=O)N(C)C)ccc2N2CCCC2)cc1,i,·,i,·,-0.7%
Cc1ccc(NC(=O)c2cccc3c2C(=O)N(C2CCCCC2)C3)c(Cl)c1,i,2.6%,i,-7.9%,5.4%
CO[C@H]1[C@H](NC(=O)c2ccsc2)c2ccccc2C12CCN(Cc1cc(Cl)ccc1O)CC2,·,·,·,·,0.4%
Cc1noc(C)c1CSc1nc2sc(C)c(C)c2c(=O)n1-c1ccccc1,i,22.8%,i,1.2%,10.2%
CCCCCCCn1ccc(=N)cc1,4.61µM*,?,i,?,?
O=C(COC(=O)c1cccc(S(=O)(=O)NCc2ccccc2)c1)c1ccccc1,i,4.1%,i,-2.6%,0.0%
COc1cc(C(=O)OC2CC3CCC2(C)C3(C)C)ccc1OC(C)=O (centres undefined),i,14.6µM*,?,?,3.8%
COC(=O)c1c(F)c(F)c(N2CCOCC2)c(F)c1F,i,26.1%,i,-8.3%,?
N#Cc1cccc(OC2=NS(=O)(=O)c3ccccc32)c1,i,·,?,·,·
O=C(Cc1cn(Cc2cccc(Cl)c2)c2ccccc12)N1CCCCCC1,?,?,4.61µM*,-65.0%,8.2%
Cc1cccc(NC(=O)C(c2cccc([N+](=O)[O-])c2)N2CCCCC2)c1 (centres undefined),i,5.5%,14.6µM*,27.9%,1.3%
O=C(NCCc1ccccc1F)C1CCC(=O)N(Cc2ccc(Cl)cc2)C1 (centres undefined),i,0.4%,i,?,-0.6%
CC(=O)Nc1nonc1-c1nnc(SCc2ccccc2F)n1C,i,·,i,·,-0.2%
O=C(Nc1ccccc1)OCCc1ccccc1,i,·,i,·,1.6%
O=c1/c(=C\c2cccc(O)c2)sc2nc(-c3ccccc3)c(-c3ccccc3)n12,i,4.61µM*,i,-6.4%,1.0%
O=C(c1cccc(N2C(=O)C3C4C=CC(C4)C3C2=O)c1)N1CCN(c2ccccc2)CC1 (centres undefined),i,-2.1%,?,-0.5%,-0.2%
CN(CCCn1ccc(NC(=O)OCc2ccccc2)nc1=O)CCc1ccccn1,i,·,i,·,-0.4%
CCCCCC[N+](C)(C)CCSSCC[N+](C)(C)CCCCCC,i,5.5%,i,-4.1%,0.2%

# Screens deposited in PubChem BioAssay by National Center for Advancing Translational Sciences (NCATS).
